Bioassay records as filed in PubChem.
CR mimetic SO: reduction of superoxide in aged yeast, primary screen, HTS. superoxide response (% of plate mean), % at 10 µM. 330,000 compounds, 0.18% hits. S. cerevisiae aged cells, superoxide DHE fluorescence; active compounds read low;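 active = superoxide response under a set limit, about three screen SD below normal, cut at about 65% in these data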;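 note: yeast aged for seven days with compound at 30 °C before DHE staining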
beta cell repl: inducers of MIN6 beta-cell proliferation, primary screen, ATP luminescence, uHTS. MIN6 cells proliferation, ATPlite luminescence, 48 h; cells starved in 0.2% serum; 100% = growth in 10% serum. proliferation, % at 10 µM. 330,000 compounds, 0.29% hits;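 active = compounds whose signal lies at least 3.5 SD above the mean of all wells on their plate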
Cardio protect: cardioprotection against H2O2-induced cell death, primary screen, uHTS, H9c2 cells, ATPLite luminescence. H9c2 cardiomyocytes, H2O2 injury protection, 2 h. protection from H2O2 cell death, % at 20 µM. 360,000 compounds, 0.63% hits. AID 588492, 2011;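 active = compounds giving at least 50% protection of heart cells from peroxide-induced death in the single-dose screen, raw or plate-pattern-corrected value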
V-ATPase pHluor: regulators of yeast V-ATPase proton pumping, primary screen, pHLuorin cytosolic pH fluorescence; S. cerevisiae; response, % at 10 µM; 350,000 compounds, 0.37% hits; AID 504577, 2011; in the data active = response mostly above about 7.3%, no sharp cut-off; inactive = mostly below about 5.4%; note: actives read high
HSV replic up: enhancers of HSV replication in host cells, fold increase, host cell viability; 220,000 compounds, 0.005% hits; maximum fold increase; AID 1956, 2009; HSV replication augmentation in cells; in the data active = maximum fold increase above about 1.5; tested in PC3 cells
pCIP destab: p/CIP-EGFP fusion destabilizers, primary screen, fluorescence, F442A cells; Q05BA5; 16 h; decrease of EGFP signal, % at 10 µM; 290,000 compounds, 0.01% hits; AID 1984, 2009;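 active = EGFP signal decrease of at least 30% at 10 µM or well 3 SD below plate mean, unless failing retest; inactive = the rest, including hits failing retest or dose response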
VATPase regulator: yeast V-ATPase proton pumping modulators, confirmation, S. cerevisiae, pH-sensitive GFP, second cherry-pick; shares compounds with V-ATPase pHluor; S. cerevisiae pHLuorin cytosolic pH, V-ATPase proton transport; response, % at 10 µM; 980 compounds, 2% hits; AID 602197, 2012; in the data active = response above about 24%
Hits are given with their value; . = inactive; / = no result shown; ! = not confirmed by another sample. Most compounds without a hit are left out; they make up all but 1.4% or so of the library.

SMILES | CR mimetic SO | beta cell repl | Cardio protect | V-ATPase pHluor | HSV replic up | pCIP destab | VATPase regulator
O=C(CN1CCN(c2ccccn2)CC1)Nc1ccc(Oc2ccccc2)cc1 | . | . | . | . | . | . | /
O=C(CCCOc1ccc(Cl)cc1Cl)NCCc1ccccn1 | . | . | . | . | / | . | /
CCCC[C@@H]1C=C(C(=O)O)[C@H](c2ccc(Cl)cc2)N1S(=O)(=O)c1ccc(C)cc1 | . | . | . | . | / | / | /
COc1ccc([N+](=O)[O-])cc1NC(=O)c1cn(-c2ccc(Cl)cc2)c(=O)c2ccccc12 | . | . | . | . | . | . | /
CCOc1ccc2nc(N3CCC(C(=O)N4CCN(C(=O)c5ccco5)CC4)CC3)sc2c1 | . | . | . | 12 | . | . | .
Cc1ccc(/C=N/NC(=O)c2nnn(-c3nonc3N)c2CSc2ccccc2)s1 | . | . | . | 8.1 | / | . | .
Cc1cccc(C)c1NC(=S)N(CCCN1CCOCC1)Cc1cccnc1 | . | . | . | . | . | . | /
CC(C)CCc1noc(CN(C)CCC2CCOCC2)n1 | . | . | . | . | . | . | /
O=C(/C=C/c1cccc(F)c1)Nc1cc(S(=O)(=O)N2CCOCC2)ccc1N1CCCC1 | . | . | . | 6.5 | . | . | .
CCOC(=O)C1=C(C)NC(SCC(=O)OC)=C(C#N)C1c1ccc(C(=O)OC)cc1 (configuration not stated) | . | . | . | 9.9! | . | . | .
Clc1ccc(CSC2=NCCCN2)cc1Cl | . | . | . | . | . | . | .
Cn1cccc1CC(=O)NNC(=S)Nc1ccc(Cl)cc1Cl | . | . | . | 16 | . | . | .
O=C(Nc1ccc(F)c(F)c1)C1CCN(S(=O)(=O)c2cccs2)CC1 | . | . | . | 8.3 | / | / | .
Cc1cccnc1NCc1ccc(O)c2ncccc12 | . | . | . | . | . | . | /
Cc1ccc(C2=N/C(=C\c3c(C)nn(-c4ccccc4)c3N3CCCC3)C(=O)O2)cc1 | . | . | . | 71 | . | . | .
COc1ccc(/C=C/C(=O)Nc2cc(S(=O)(=O)N3CCOCC3)ccc2OC)cc1 | . | . | . | . | / | / | /
O=C(Nc1ccc(S(=O)(=O)NC2=NCCCCC2)cc1)c1ccc2ccccc2n1 | . | . | . | . | . | . | /
CC(=O)Nc1ccc(NC(=O)c2ccc(NS(=O)(=O)c3cc(C(C)(C)C)cc(C)c3C)cc2)cc1 | . | . | . | 11 | . | . | .
CC1(N(O)C=C2C=CC(=O)C=C2)CCCCC1=O (configuration not stated) | . | . | . | . | . | . | /
CCOC(=O)c1ccc(NC(=O)C(=O)NCc2ccncc2)cc1 | . | . | . | 11 | . | . | .
C=CCOC(=O)c1c(C)nc2cc3c(cc2c1C)OCO3 | . | . | . | . | . | . | /
N/C(=N\O)c1ccc(N2CCN(c3ncccc3C(F)(F)F)CC2)nc1 | . | . | . | 26 | . | . | .
COc1ccc(O)c(CN2CCC(n3nccc3NC(=O)c3ccccc3Cl)CC2)c1 | . | . | . | 9.2 | / | . | .
CC1CC(C)(C)NC(=S)N1CC(=O)NCc1ccc(F)cc1 (configuration not stated) | . | . | . | 8.5 | . | . | .
C#CCNC(=O)C1=C[C@H](C(C)(C)C)C[C@H](OCCCCO)O1 | . | . | . | 16 | . | / | .
SMILES | CR mimetic SO | beta cell repl | Cardio protect | V-ATPase pHluor | HSV replic up | pCIP destab | VATPase regulator
O=C(NCc1ccco1)C(=O)NCC(c1ccco1)N1CCOCC1 (configuration not stated) | . | . | . | 18.5 | . | . | .
O=C(Cc1n[nH]c(=O)c2ccccc12)OCC(=O)c1ccc2c(c1)OCCO2 | . | . | 66 | 12 | . | . | .
CC(C)(C)[C@H]1C=C(C(=O)NCc2ccccc2)O[C@@H](OCCCCO)C1 | . | . | . | . | . | / | /
CCOc1cc(C2C(C#N)=C(N)SC(N)=C2C#N)ccc1OCCN1CCOCC1 | . | . | . | . | . | . | /
CN(CCOc1ccc(-c2ccn(S(=O)(=O)c3ccc(Cl)cc3)n2)cc1)c1ccccn1 | . | . | . | 10 | . | . | .
CCc1ccc(NC(=O)C2CCCN(S(=O)(=O)c3cnc[nH]3)C2)cc1 (configuration not stated) | . | . | . | 11 | / | . | .
Cc1ccc(-c2nc(N)c3c(-c4ccc(C)cc4)nn(C(C)(C)C)c3n2)cc1 | . | . | . | / | . | . | /
CCc1cccc(C)c1NC(=O)c1cc(C)oc1C | . | . | . | . | . | . | /
Cc1cc(=O)n2[nH]c(-c3ccccc3)cc2n1 | . | . | . | . | / | . | /
Cc1ccc(N2CC(NC(=O)N3CCN(C(=O)c4ccco4)CC3)CC2=O)cc1 (configuration not stated) | . | . | . | . | / | / | /
Cc1ccc(S(=O)(=O)NCCC(=O)N2CCN(S(=O)(=O)c3cccc(F)c3)CC2)cc1C | . | . | . | 9.1 | / | / | .
C[C@@H]1Cn2cnc(C(=O)N[C@@H](C)c3ccccc3)c2C(=O)N1 | / | / | . | 4.2 | / | / | .
COc1cc2ccccc2cc1C(=O)N/N=C/c1cccnc1 | . | . | . | 21 | / | . | .
CC(=O)c1ccc(C(=O)N2CCC(n3nccc3NC(=O)C3CC3)CC2)cc1 | . | . | . | . | / | . | /
CC1CCN(C(=O)Cn2cnc3c(cnn3C(C)(C)C)c2=O)CC1 | . | . | . | 11 | . | . | .
CN(C(=O)COC(=O)/C=C/c1cn(-c2ccccc2)nc1-c1ccc2c(c1)OCCO2)C1CCS(=O)(=O)C1 (configuration not stated) | . | . | . | . | . | . | /
CC(C)(C)n1ncc2c(=O)n(CC(=O)N3CCCC3)cnc21 | . | . | . | . | . | . | /
O=C(NC1CCCCCC1)c1ccc(OCC2CCCO2)cc1 (configuration not stated) | . | . | . | 7.8 | . | . | .
O=C(CCn1cnc2ccccc21)N/N=C/c1ccccc1O | . | . | . | . | . | . | /
CCn1c(=O)c2sccc2n(Cc2ccccc2)c1=O | . | . | . | . | / | . | /
Cc1cc(C)n2nc(C(=O)N/N=C/c3ccccc3Cl)nc2n1 | . | . | . | . | . | . | /
CCOC(=O)Cn1c(=O)c(-c2ccccc2NCc2ccccc2)nc2ccccc21 | . | . | . | . | . | / | .
CC(C)CNC(=O)COC(=O)CCC(=O)c1ccc(F)cc1 | . | . | . | . | . | . | /
COc1ccc(-c2cccc(NC(=O)c3ccc4c(c3)OCO4)c2)nn1 | . | . | . | . | / | / | /
COc1ccc(NC(=O)C2(C)CCN2Cc2csc3ccccc23)cc1OC (configuration not stated) | / | / | . | / | / | / | /
CCOC(=O)N1CCN(S(=O)(=O)c2ccc(C(=O)Nc3nnc(C4CC4)o3)cc2)CC1 | . | . | . | . | . | . | /
O=C(CN1C(=O)NC2(CCCc3ccccc32)C1=O)c1ccc(F)c(F)c1 (configuration not stated) | . | . | . | . | / | / | /
